PubChem BioAssay (NCATS)
Records with an inconclusive call do not appear. A number with no mark means an inactive call. Activity calls are given as the source filed them. Calls follow the shape of the full dose curve; tested in HEK293 reporter line.

Assay: qHTS for Inhibitors of the Functional Ribonucleoprotein Complex (vRNP) of Lassa (LASV) Arenavirus: LASV Primary Screen - GLuc reporter signal (AID 1347082); also: nearly all actives have a fitted effect of over 60% in size
Conditions: LASV minigenome vRNP, Gaussia luciferase reporter; series mostly up to 57.5 µM; activity change, negative = inhibition: at the top concentration
% is scaled to controls: 0 for no effect and ±100 for the full control effect; potency is read from the fitted curve at half-maximal effect.

Structure (SMILES)	activity change, negative = inhibition	Potency
O=C(c1cncc(Br)c1)N1CCC(N2CCCC2)CC1	8.12%	–
COc1ccc2c(OCc3nnc4ccc(-c5ccccc5)nn34)ccnc2c1	-4.55%	–
c1coc(CNc2ncnc3nc[nH]c23)c1	–	inactive
CCCCCCCCCCCCCCCC(=O)O[C@H]1[C@@H](O)[C@@H](O)[C@@H]([C@H](NC(=O)[C@@H]2C[C@@H](CCC)CN2C)[C@H](C)Cl)O[C@@H]1SC	-0.781%	–
CC1CNc2c(cccc2S(=O)(=O)N[C@@H](CCCN=C(N)N)C(=O)N2CC[C@@H](C)C[C@@H]2C(=O)O)C1 (some centres not stated)	-1.55%	–
COc1ccc2cc(-c3nc(-c4ccc(S(C)=O)cc4)[nH]c3-c3ccncc3)ccc2c1 (configuration not stated)	-25.8%	–
CC1COC2(CCN(c3nc(=O)c4cc(C(F)(F)F)cc([N+](=O)[O-])c4s3)CC2)O1 (configuration not stated)	-0.519%	–
COC1CCC(C(=O)c2ccc3nc4c(cc3c2)CCCO4)CC1 (configuration not stated)	-4.46%	–
O=C(/C=C/C=C/c1ccc2c(c1)OCO2)N1CCCCC1	-4.09%	–
CC1CCN(c2cc(N3CCN(C)CC3)ccc2NC(=O)c2cc(C#N)c[nH]2)CC1	1.02%	–
C[C@@H]1C(=O)O[C@H]2CC34[C@H]5C[C@@H](C(C)(C)C)C36[C@H](OC(=O)[C@@H]6O)O[C@@]4(C(=O)O5)[C@]21O (some centres not stated)	3.95%	–
COc1cc2c(cc1OC)C1CC(=O)C(CC(C)C)CN1CC2 (configuration not stated)	-19.2%	–
O=[N+]([O-])c1ccc(-c2nc(-c3ccc(F)cc3)c(-c3ccncc3)[nH]2)cc1	-5.15%	–
COc1ccc2cc([S+]([O-])Cc3ncc(C)c(OC)c3C)nc2c1	-34.4%	–
Cc1ccccc1C(C(=O)NC1CCCCC1)N(C(=O)Cn1ccnc1C)c1cccc(F)c1 (configuration not stated)	2.95%	–
Cc1ccccc1C(C(=O)NC1CCCCC1)N(C(=O)CNc1ccc(C#N)cc1)c1cccc(F)c1 (configuration not stated)	0.534%	–
O=c1[nH]c(=O)n(C2CCCO2)cc1F (configuration not stated)	-12.2% [at 115 µM]	–
O=C(CCN1CCN(C(=O)OCc2cc(Cl)cc(Cl)c2)CC1)c1ccc2[nH]c(=O)oc2c1	4.52%	–
O=C(Nc1nc2ccccc2n1CCN1CCOCC1)c1cccc([N+](=O)[O-])c1	–	inactive

Structure (SMILES)	activity change, negative = inhibition	Potency
O=C(NC1CCOCC1)c1ccc(-c2cc(-c3cn[nH]c3-c3ccccn3)ccn2)cc1	-1.28%	–
CC(C)N(CC[C@H](c1ccccc1)c1cc(CO)ccc1O)C(C)C	-1.91%	–
CC(Cc1ccc(O)c(O)c1)(NN)C(=O)O (configuration not stated)	7.41%	–
O=C(O)C1CCCN(CCC=C(c2ccccc2)c2ccccc2)C1 (configuration not stated)	–	inactive
COc1ccc([C@@H]2CNC(=O)C2)cc1OC1CCCC1	-22.3%	–
Cc1cc(NC(=O)Nc2ccc(N(C)C)cc2)c2cc(F)cc(F)c2n1	1.23%	–
Cc1ccccc1-n1c(Cn2nc(-c3cccc(O)c3)c3c(N)ncnc32)nc2cccc(C)c2c1=O	–	19.3 µM (active)
Cc1ccc(O)c(C(CCN(C(C)C)C(C)C)c2ccccc2)c1 (configuration not stated)	5.94%	–
Cc1cc(O)c2c(c1)C(=O)c1cccc(O)c1C2=O	-0.682%	–
COc1ccccc1N1CCN(CCN(C(=O)C2CCCCC2)c2ccccn2)CC1	-34.9%	–
O=C1CCC[C@@H]2[C@H]3CCC[N+]4([O-])CCC[C@@H](CN12)[C@@H]34 (some centres not stated)	-1.88%	–
OC[C@H]1OC(O)C[C@@H](O)[C@H]1O (some centres not stated)	-3.29%	–
Cc1ccc(CN2CCNCC2)cc1NC(=O)CNc1ccc(F)c(F)c1	2.43%	–
Cc1cc(O)c2c(c1)C(=O)c1cc(O)cc(O)c1C2=O	–	inactive
COc1cc(O)c2c(c1)C(=O)c1cc(C)cc(O)c1C2=O	-7.95%	–
CC(C(C)N1CC(=O)NC(=O)C1)N1CC(=O)NC(=O)C1 (configuration not stated)	14.8%	–
CCN1CCCC1CNC(=O)c1cc(S(N)(=O)=O)ccc1OC (configuration not stated)	–	inactive
Nc1[nH]nc2nnc(-c3c(-c4ccccc4)nn4ccccc34)cc12	-1%	–
